Nrf2 inh: Nrf2 qHTS screen for inhibitors; A549 ARE-Fluc reporter, luciferase luminescence, 18-24 h; Potency, µM (highest dose often 46 µM), for the others: at the top dose activity change, negative = inhibition, actives largely listed as inhibitors; 360,000 tested, 2.1% active; AID 504444, 2011; also: potency is read from the fitted curve at half-maximal effect; % is scaled to controls: 0 for no effect and ±100 for the full control effect; nearly all actives have a fitted effect of over 60% in size
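In this cell-based qHTS, ARE-driven firefly luciferase in A549 cells reports Nrf2 activity; the luminescent signal after BugLite lysis is the measured value, with a prior CellTiter-Fluor read for cell health.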
BRCA1 expr up: qHTS Assay to Identify Small Molecule Activators of BRCA1 Expression; MCF7-BRCA1-FFLuc reporter, luminescence, 48 h; response scale: scaled: vehicle 0%, 10 µM genistein 100%; 380,000 tested, 1.1% active; Potency, µM (doses to about 46.1 µM), for inactives: at the top dose activation, hits mostly activators; also: potency is read from the fitted curve at half-maximal effect; nearly all actives have a fitted effect of over 80% in size
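Quantitative HTS in MCF7 cells stably reporting BRCA1 expression via firefly luciferase. Compound treatment lasts 48 h at 37 °C in phenol-red free MEM. Activation is expressed relative to genistein at 10 microM and DMSO.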
p53 reactivation: qHTS assay for re-activators of p53 using a Luc reporter; H1299 p53-A138V BP100-luciferase reporter, luminescence, 24 h; Potency, µM (titrated, usually from 92.2 µM), inactives show at the top dose activity change, positive = activation, usual class: activators; 320,000 tested, 0.063% active; also: potency is read from the fitted curve at half-maximal effect; % of control where 0% means no effect; nearly all actives have a fitted effect of over 45% in size
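p53-null H1299 cells stably carrying temperature-sensitive p53-A138V and a BP100-luciferase reporter were pinned with compounds (4-point, 1:5 series) and held 24 hrs at 37 deg C. Luminescence was read 10 min after detection reagent.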
IL-2 act: qHTS of IL-2 Activators | IL-2 activation reporter assay, cell-based qHTS; stimulated with anti-CD3/CD4/CD28 beads; in transgenic mouse T cells | activation, % (series mostly up to about 46 µM) | 360,000 tested, 0.065% active | AID 652025, 2013; in the data active = activation above about 50%; inconclusive = mostly about 30% to 49%; also: 0% is about no effect
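Quantitative HTS in unstimulated transgenic mouse T cells, with memory T cells as non-tolerant control and PMA/ionomycin as tolerance-bypass control. Compound pretreatment lasted 60 minutes before 18 h bead stimulation; EGFP/DsRed fluorescence read.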
A549 viability: Nrf2 qHTS screen for inhibitors: counterscreen for cytotoxicity. A549 ARE-Fluc cells, CellTiter-Fluor viability, 18-24 h. Potency, µM (titrated, usually from 46 µM), without a hit: at the top dose activity change, negative = cytotoxicity, hits mostly inhibitors. 390,000 tested, 0.16% active. AID 504648, 2011; also: potency is read from the fitted curve at half-maximal effect; % is scaled to controls: 0 for no effect and ±100 for the full control effect
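A549 ARE_Fluc cells in 5% FBS OPTI-MEM were exposed to compounds in concentration-response for 18-24 h at 37 deg C. Viability was read by CellTiter-Fluor fluorescence (Ex 405/Em 525) after 30 min, before the luciferase read.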
Nrf2 ARE act: qHTS of Nrf2 Activators. AREc32 ARE-luciferase reporter (MCF7-derived line), luminescence, 24 h. Potency, µM (titrated, usually from 46.1 µM), inactives show at the top dose activation, usual class: activators. 410,000 tested, 0.31% active; also: potency is read from the fitted curve at half-maximal effect; % of control where 0% means no effect; nearly all actives have a fitted effect of over 65% in size
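Reporter line AREc32 (ARE-Fluc), seeded overnight in OPTI-MEM with 5% FBS; compound pin-transferred, 24 hr at 37 deg C, 5% CO2; luminescent read-out.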
* = called active by the depositor; ? = inconclusive; nt = not tested or not shown. This is a sample that favours compounds with a hit; in the whole collection about 3.2% have one here. Unless noted, calls follow the shape of the dose curve; as a rule, active = well fitted curve in the direction sought with a large enough effect; inconclusive = small, poorly fitted or top-dose-only effect, or another doubt; inactive = no such curve, though single readings can be large; an effect the other way counts as inactive or inconclusive.

SMILES	Nrf2 inh	BRCA1 expr up	p53 reactivation	IL-2 act	A549 viability	Nrf2 ARE act
COc1ccc(CCNC(=O)CN(c2ccc(C)cc2)S(=O)(=O)c2ccc(OC)cc2)cc1	9%	-12%	nt	nt	-7%	4%
Cc1ccsc1/C=N\NC(=O)c1cc(C(C)(C)C)[nH]n1	?	5µM*	4%	1	5%	0%
CC(=O)Oc1cc2c(c3ccccc13)CCC2=O	-1%	-18%	nt	0	0%	13µM*
CC(C)(C)C(=O)Nc1ccc2c(c1)C(=O)C(=O)c1ccccc1-2	21µM*	-31%	nt	nt	?	nt
Cc1cc(-c2ccc(C)c(S(=O)(=O)Nc3cccc(C#N)c3)c2)on1	7.3µM*	nt	nt	nt	-24%	0%
CCC(=O)N1N=C(c2c(-c3ccccc3)c3cc(Cl)ccc3[nH]c2=O)CC1c1ccco1 (configuration not stated)	23µM*	-55%	-34%	-5	?	3%
CSc1cccc(NC(=O)Nc2ccc(Cl)cc2)c1	nt	7.9µM*	21%	0	-12%	0%
CCOc1c(Cl)cc(C(=O)N(Cc2ccc(N(C)C)cc2)Cc2ccco2)cc1Cl	-28%	nt	nt	nt	7%	0%
COc1ccc(N2CCN(C(=O)Cn3nc(Cc4cccnc4)c4ccccc4c3=O)CC2)cc1	-26%	nt	nt	nt	4%	2%
CCOc1cc(-c2ccc(OC(=O)c3ccccc3F)cc2)cc(=O)c2c(C)oc(C)c12	-19%	nt	nt	nt	1%	0%
CC(=O)c1ccc(NCCC(=O)c2ccccc2)cc1	?	11µM*	-11%	-2	1%	4%
CCCSc1nc2c(cnn2-c2ccccc2)c(=O)[nH]1	?	-15%	3%	0	-5%	0%
COC(=O)c1ccc(/C=C(\C#N)c2nc3ccccc3s2)cc1	18%	-4%	2%	0	1%	0%
O=C1/C(=C\c2ccc(Br)o2)Cc2ccccc21	?	-25%	?	0	1%	11µM*
CC(C)c1ccc(NC(=O)c2cc(S(=O)(=O)NCc3ccccc3Cl)ccc2F)cc1	nt	nt	nt	nt	-25%	0%
OC(c1ccc(-c2ccccc2)cc1)c1ncc(-c2ccccc2Cl)[nH]1 (configuration not stated)	nt	-46%	nt	0	nt	1%
Cc1cc(C(=O)Nc2cnc3ccccc3c2)ccc1[N+](=O)[O-]	?	3.2µM*	24%	2	-3%	1%
Cc1cccc(NC(=O)COC(=O)c2cccc3c2C(=O)c2ccccc2C3=O)c1C	15µM*	-53%	-7%	-1	-13%	0%
CCN(CC)CCNC(=O)c1c(C)oc2ncn(C)c(=O)c12	?	0%	nt	nt	4%	1%
COc1ccc(-c2nc3ccccc3o2)cc1NC(=O)COc1ccc(C)cc1	nt	0%	nt	nt	nt	nt
Cc1nc2ccccc2c(=O)n1NCc1cc(Br)cs1	-12%	-34%	22%	0	6%	7.9µM*
O=C1OC(c2ccccc2)=C/C1=C\N1CCOCC1	2%	?	26%	1	2%	7%
OC1(c2cccc(C(F)(F)F)c2)CCN(c2ncnc3c2[nH]c2ccc(F)cc23)CC1	12µM*	-85%	nt	-1	21µM*	-3%
c1ccc(CCc2nc(-c3ccccc3)no2)cc1	28%	13µM*	19%	-2	12%	7%
O=C(NCCc1ccccc1)/C(=N\O)c1ccccc1	?	1.3µM*	?	-1	7%	3%

Screening data: PubChem, National Center for Advancing Translational Sciences (NCATS)
